# Data reported in PubChem BioAssay (EPA / NIEHS).
# Results filed as inconclusive are left out. The source made the active and inactive calls. How the source made its calls: active means hit-call score of the fitted dose curve at least 0.9, where 1 is the maximum; inconclusive means response in the unintended direction; inactive means score below 0.9.
# Target: Retinoic acid receptor RXR-alpha (Homo sapiens) (UniProt P19793)
# Test: ATG_RXRa_TRANS: Attagene TRANS-FACTORIAL HepG2 Assay for human Retinoid X Receptor alpha (RXRa) (AID 2283012)
# How it was run: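 HepG2 cells transiently transfected with multiplexed GAL4-UAS reporter units and chimeric NR-GAL4 fusions, dosed 24 h. Reporter mRNA measured by RT-PCR, FAM labelling, HpaI digestion and capillary electrophoresis; gain-of-signal fitted relative to DMSO baseline.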
# Retinoic acid receptor RXR-alpha (Homo sapiens), sequence (P19793 whole entry, looked up): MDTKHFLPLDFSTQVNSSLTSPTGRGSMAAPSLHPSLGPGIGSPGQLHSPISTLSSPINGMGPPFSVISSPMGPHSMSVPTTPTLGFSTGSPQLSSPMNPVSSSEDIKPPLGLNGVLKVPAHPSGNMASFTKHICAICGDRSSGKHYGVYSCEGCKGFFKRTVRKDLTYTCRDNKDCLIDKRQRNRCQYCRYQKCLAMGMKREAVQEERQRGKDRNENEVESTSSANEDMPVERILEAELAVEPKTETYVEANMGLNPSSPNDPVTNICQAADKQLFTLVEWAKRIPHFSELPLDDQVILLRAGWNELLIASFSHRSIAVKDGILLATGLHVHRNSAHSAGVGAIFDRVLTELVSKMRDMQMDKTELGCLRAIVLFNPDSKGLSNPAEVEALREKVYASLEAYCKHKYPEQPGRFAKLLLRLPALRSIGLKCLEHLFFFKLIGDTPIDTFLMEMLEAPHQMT
SMILES,outcome,AC50
O=c1nc(O)n(Cl)c(=O)n1Cl,inactive,–
CC(C)(C1CCC(O)CC1)C1CCC(O)CC1 (stereo unspecified),inactive,–
O=C1c2ccccc2C(=O)C1C(=O)C(c1ccccc1)c1ccc(Cl)cc1 (stereo unspecified),inactive,–
CC(=O)CN(CC(C)=O)N=O,inactive,–
CC(C)C(C)(N)C#N (stereo unspecified),inactive,–
C1CCC(C2CCCCC2)CC1,inactive,–
c1csc(-c2ccc(-c3cccs3)s2)c1,inactive,–
CC(=O)C(F)(F)C(F)(F)F,inactive,–
CCOCn1c(-c2ccc(Cl)cc2)c(C#N)c(Br)c1C(F)(F)F,inactive,–
CCC[CH2][Sn]([CH2]CCC)([CH2]CCC)[CH2]CCC,–,0.866 µM (active)
O=NN1CCCCCC1,inactive,–
Nc1ccc(Br)cc1,inactive,–
Clc1ccc(C(Cl)(Cl)Cl)cn1,inactive,–
C=C(C)C(=O)OCC(CC)CCCC (stereo unspecified),inactive,–
c1cc[c]([Sb]([c]2ccccc2)[c]2ccccc2)cc1,inactive,–
Cc1cc(-c2cc(C)c(N)c(C)c2)cc(C)c1N,inactive,–
C=CC(=O)[O][Sn]([CH2]CCC)([CH2]CCC)[CH2]CCC,–,0.00177 µM (active)
O=[N+]([O-])c1c2ccccc2cc2ccccc12,inactive,–
Cc1cc(SCc2sc(-c3ccc(C(F)(F)F)c(F)c3)nc2C)ccc1OCC(=O)O,inactive,–
ClCc1ccccc1CCl,–,57.4 µM (active)
N#CCC#N,–,43.1 µM (active)
CCCCN(CCCC)C(=S)S,inactive,–
Cc1cc(Cl)ccc1OCCCC(=O)O,inactive,–
CCOc1cc(C=O)ccc1O,inactive,–
CN(N=O)c1ccc([N+](=O)[O-])cc1,inactive,–
Cl[C@H]1OCCO[C@@H]1Cl,inactive,–
